In ChEMBL document CHEMBL3988442, “University of Dundee, Small-Polar-MMV Screening Library” (2021):
The campaign covered roughly 69,000 compounds. About 420 (0.61%) showed an effect of 50% or more. What follows is part of a selection rich in strong results, with near analogues and random picks from the rest.

molecular target: T1, Histidine--tRNA ligase (Leishmania infantum) (UniProt A4I591); test: Leishmania infantum Histidine tRNA synthetase (LdHisRS); type: functional; parameters: scale not given: in the data most compounds retested in dose-response had high values; conditions: 30 µM
T1 sequence (whole entry): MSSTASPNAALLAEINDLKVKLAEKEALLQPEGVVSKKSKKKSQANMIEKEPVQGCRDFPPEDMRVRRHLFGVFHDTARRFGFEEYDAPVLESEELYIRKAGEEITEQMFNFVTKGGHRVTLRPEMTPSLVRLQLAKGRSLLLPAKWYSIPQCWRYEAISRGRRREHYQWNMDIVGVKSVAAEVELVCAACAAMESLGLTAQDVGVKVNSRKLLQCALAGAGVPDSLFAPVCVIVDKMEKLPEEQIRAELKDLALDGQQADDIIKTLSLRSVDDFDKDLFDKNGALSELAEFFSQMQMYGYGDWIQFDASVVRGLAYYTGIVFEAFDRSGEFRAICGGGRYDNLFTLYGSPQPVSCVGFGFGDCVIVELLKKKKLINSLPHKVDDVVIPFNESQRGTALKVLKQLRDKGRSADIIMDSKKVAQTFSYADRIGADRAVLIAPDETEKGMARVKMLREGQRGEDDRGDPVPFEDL

Row | Structure (SMILES) | Percent Effect
1 | CN(C)C[C@H]1C[C@@H]2CN(C(=O)c3ccco3)C[C@@H]2O1 | 10.3%
2 | CN(C)[C@H]1COC[C@@H]2CN(Cc3ccc4c(c3)OCO4)C[C@@H]21 | 16.2%
3 | O=C(NCCc1ccncc1)[C@@H]1CC[C@@H]2[C@@H](CCN2Cc2ccco2)O1 | 20%
4 | N#Cc1ccsc1N1CCC(Sc2ccncc2)C1=O (stereo unspecified) | 53.1%
5 | O=C(Cn1ccnc1)N1C[C@@H]2CC[C@H](Oc3cccc(F)c3)[C@@H]2C1 | 7.29%
6 | CCOc1c(CNCCCn2ccnc2)cc(Cl)cc1OC | 10%
7 | Cc1nnc(NCCc2coc(-c3ccc(F)cc3)n2)c(C#N)c1C | 48.6%
8 | Cc1nc(-c2ccc(CC(=O)N3CCNC(=O)C3)cc2)cs1 | -9.09%
9 | c1ccc(CN2CC[C@@H]3O[C@H](COCc4ccncc4)CC[C@@H]32)nc1 | 10.9%
10 | Cc1nnc(SCC(=O)c2cc3c(cc2Cl)NC(=O)C3)s1 | 2.63%
11 | Cc1cccc(N(CCC(N)=O)C(=O)c2cnccn2)c1 | 5%
12 | Cc1ccc(NC2CCN(C(=O)c3c(C)noc3C)CC2)nn1 | 28%
13 | CCn1ncc(CN2C[C@@H]3CCCN3C[C@H]2CCSC)c1C | -58%
14 | Cc1c(-c2cnn(C)c2)nc(N)c(C#N)c1-c1ccc(CO)o1 | 19.7%
15 | Cc1cccc(C)c1OCC(=O)Nc1cccn(C)c1=O | 21%
16 | O=C(NC1CC1)[C@H]1C[C@H]2OCC[C@H]2N(Cc2ccc(F)cc2)C1 | 2.78%
17 | CC(C)CS(=O)(=O)N1C[C@H]2C[C@H](C(=O)NCc3ccccc3)[C@@H](C1)O2 | 5.83%
18 | CN(C(=O)c1ccccn1)c1nc2c(s1)CCc1c-2cnn1C | 103%
19 | CN(Cc1ccco1)C[C@H]1OC[C@@H]2CCN(Cc3cccnc3)C[C@@H]21 | 13.2%
20 | Fc1cccc(N2C[C@H]3CCN(c4cccnc4)C[C@H]3C2)c1 | 61.5%
21 | CN(C)C(=O)Cc1ccccc1NCc1cccc2cccnc12 | 13.6%
22 | COc1cc(C)ccc1OCCN1CC[C@@]2(O)CCNC[C@H]2C1 | 12.3%
23 | O=C([C@@H]1C[C@@H]2CCN(Cc3ccco3)C[C@H]2O1)N1CCCO1 | 15%
24 | Cn1nc2c(cc1=O)CN(Cc1coc(-c3cccs3)n1)CC2 | 97.6%

Row | Structure (SMILES) | Percent Effect
25 | COc1ccc2c(c1)CC(NCc1cccc(OCC(N)=O)c1)CC2 (stereo unspecified) | 59%
26 | O=C1COC2(CCN(Cc3ccoc3)CC2)CN1CCn1cccn1 | 21.4%
27 | O=C(c1ccccn1)N1C[C@H]2CCC[C@@]2(COCC2CCOCC2)C1 | 10.1%
28 | CCCC(O)CNc1cncc(Br)c1 (stereo unspecified) | 95.9%
29 | O=C(C1=NN(Cc2ccccc2)c2ccccc2S1(=O)=O)N1CCCC1 | 53.9%
30 | COc1cc(N2C[C@H](C(=O)NC3CC3)[C@@H]3CCO[C@@H]3C2)ncn1 | 3.23%
31 | O=C(c1cnccn1)N1C[C@@H]2CC[C@H](C1)N(C(=O)Cc1ccsc1)C2 | 12.3%
32 | Cc1ccc(N2C[C@H]3OCC[C@H]3[C@H](C(=O)NCC3CC3)C2)nn1 | 0%
33 | Cn1cccc1C(=O)N1C[C@@H]2CCCO[C@@H]2[C@H](N2CCOCC2)C1 | 17.5%
34 | CCS(=O)(=O)Nc1ccc2c(c1)C1(CCOCC1)CN2C | 51.5%
35 | Cn1nc2c(cc1=O)CN(Cc1nc(N)c3ccccc3n1)CC2 | 43.5%
36 | O=C(c1ccc[nH]1)N1C[C@H]2CC[C@@H]1CN(c1ncccn1)C2 | 21.7%
37 | Cc1ccc(-c2nc(CN3CCc4cnc(C)nc4C3)no2)cc1 | 21.4%
38 | CN(C(=O)c1cccnc1)C1CCCN(CCc2ccccc2)C1 (stereo unspecified) | -1.64%
39 | CCCn1nc2c(cc1=O)CN(C(C)C(=O)Nc1nccs1)CC2 (stereo unspecified) | 17.9%
40 | CNc1cc(-c2ccc(COCCN)cc2)c2cc[nH]c2n1 | 20.5%
41 | Cc1cccc(CN2C(=O)CC[C@@H]3[C@H]2CCN3Cc2ccc(F)cc2)n1 | 20.6%
42 | CC(C)c1nc2cc(NC(=O)Cn3ccccc3=O)ccc2o1 | 12%
43 | CN1C(=O)[C@H]2CC[C@@H]1CN(C(=O)c1nnc3n1CCCCC3)C2 | 17.8%
44 | CNc1cc(C)nc(-c2cc(NC)nc3[nH]ccc23)n1 | -2.04%
45 | COCCN1CC[C@@H]2O[C@@H](COCC(=O)N3CCCC3)CC[C@@H]21 | 17.1%
46 | Cc1cccc(CN2C[C@@H]3CN(C(=O)NC(C)C)C[C@@H]3C2=O)c1 | 12.3%
47 | O=C(CC1CC1)N[C@@H]1CN(Cc2ccc(F)cc2)C[C@@H]2CCCO[C@@H]21 | 11.4%
48 | O=C1CC(c2ccco2)c2sc(C(=O)O)c(-c3ccccc3)c2N1 (stereo unspecified) | 91.4%

Row | Structure (SMILES) | Percent Effect
49 | Cc1noc([C@@H]2C[C@@H]3CCN(c4nnc(C)s4)C[C@H]3O2)n1 | 13.5%
50 | CO[C@@H]1CC[C@H]2[C@H]1OCCN2C(=O)c1ccc(C)nc1 | 7.02%
51 | Cc1ccc2[nH]c(CO[C@H]3CN(c4ccc(C#N)cn4)C[C@H]3F)nc2c1 | 69.4%
52 | Cc1ccncc1C(=O)N1CC[C@@]2(O)CCN(C3CCCCC3)C[C@H]2C1 | 14.5%
53 | Cc1nc([C@H]2C[C@H]3CN(C(=O)c4cc(C)c(C)s4)CC[C@@H]3O2)no1 | 20.6%
54 | O=C(c1ccnnc1)N1C[C@@H](OCc2cccnc2)[C@H]2OCCC[C@H]21 | 22.9%
55 | CCCOCC1CCN(C(=O)Cn2cccc(C(F)(F)F)c2=O)C1 (stereo unspecified) | 12%
56 | Cc1oncc1C(=O)N[C@@H]1CN(c2ncccn2)C[C@@H]2CCCO[C@@H]21 | 20%
57 | CCOC1CCN(C(=O)Nc2ccc(=O)n(C)c2)CC1 | 114%
58 | CC1=C(C#N)C(=O)NC(=O)/C1=C\c1c(C)nn(-c2ccc(C)cc2)c1O | 70.1%
59 | Cc1ccc(N2CC[C@H]3C[C@H](C(=O)NCc4ccco4)O[C@H]3C2)nn1 | 18.1%
60 | CC(C)CC(=O)N1CC[C@@H]2[C@H](CC1)N(S(C)(=O)=O)CCS2(=O)=O | 19.2%
61 | NC(=O)c1ccc(N2CCCCC2)c(NC(=O)c2cc(Br)ccc2F)c1 | 36.8%
62 | c1cncc(-c2ccc3c(c2)C2(CCNCC2)CC3)c1 | -17.2%
63 | CNC(=O)CN1CC[C@H]2CN(C(=O)c3cc[nH]n3)C[C@H]2C1 | 16.7%
64 | COc1ccccc1-n1cc(CN2CCN(C)[C@@H]3CS(=O)(=O)C[C@@H]32)cn1 | 17.1%
65 | CCN1C[C@H]2[C@@H](C1)N(S(=O)(=O)c1ccccc1)CC[C@H]2OC | 24%
66 | CCOc1ccc(C(=O)N2C[C@H]3CC[C@@H]2CN(C)C3)cc1OCC | 15.1%
67 | O=C(NC1CC1)[C@@H]1C[C@@H]2CCN(Cc3ccccc3)C[C@H]2O1 | 23%
68 | COc1ccccc1N1CCC(CNCc2cccc(OC)c2OC)C1 (stereo unspecified) | 59.5%
69 | CCC1CN(CC(=O)NCCN2CCCC2)c2ccccc2S1 (stereo unspecified) | 31.5%
70 | c1csc(N2CCN(c3ncnc4sccc34)CC2)n1 | 27.1%
71 | CNC(=O)[C@@]12CCO[C@@H]1CCN(S(=O)(=O)c1ccccc1)C2 | 15%
